PubChem BioAssay (NCATS)
Inconclusive results are not listed. Entries that show only a call come without a potency. Values without a mark were called inactive. Calls of active or inactive are those of the source. Calls follow the shape of the dose curve; as a rule, active = well fitted curve in the direction sought with a large enough effect; inconclusive = small, poorly fitted or top-dose-only effect, or another doubt; inactive = no such curve, though single readings can be large; an effect the other way counts as inactive or inconclusive.

Columns and labels:
[1] = biological target: Rap guanine nucleotide exchange factor 3 (Homo sapiens) (UniProt O95398); test: Confirmatory qHTS for antagonist of cAMP-regulated guanine nucleotide exchange factor 3 (EPAC1) (AID 1645880); also: nearly all actives have a fitted effect of over 55% in size; also: potency is read from the fitted curve at half-maximal effect
Procedure, shortened: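 Nucleotide exchange uses 100 nM EPAC1, 250 nM RAP1B-BODIPY-GDP and 50 uM GDP, with compounds in a concentration-titration series. After 5 min at room temperature, fluorescence (480 nm ex/540 nm em) is read every 5 min for 30 min. Data are normalized to control ATA and DMSO.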

[2] = biological target: Rap guanine nucleotide exchange factor 3 (Homo sapiens) (UniProt O95398); test: Confirmatory qHTS for agonist of cAMP-regulated guanine nucleotide exchange factor 3 (EPAC1) (AID 1645881); also: nearly all actives have a fitted effect of over 75% in size; also: potency is read from the fitted curve at half-maximal effect;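 as to activation: EPAC1 catalysed release of BODIPY-GDP from Rap1B seen as fluorescence loss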
[3] = biological target: Rap guanine nucleotide exchange factor 4 (Homo sapiens) (UniProt Q8WZA2); test: Confirmatory qHTS for agonist of cAMP-regulated guanine nucleotide exchange factor 4 (EPAC2) (AID 1645884);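 also: nucleotide exchange releases bodipy-GDP from Rap1 and this lowers its fluorescence; nearly all actives have a fitted effect of over 65% in size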; also: potency is read from the fitted curve at half-maximal effect
[4] = biological target: Rap guanine nucleotide exchange factor 4 (Homo sapiens) (UniProt Q8WZA2); test: Confirmatory qHTS for antagonist of cAMP-regulated guanine nucleotide exchange factor 4 (EPAC2) (AID 1645885); also: nearly all actives have a fitted effect of over 25% in size; also: potency is read from the fitted curve at half-maximal effect
[5] = biological target: Rap guanine nucleotide exchange factor 3 (Homo sapiens) (UniProt O95398); test: Counterscreen qHTS for antagonist of cAMP-regulated guanine nucleotide exchange factor 3 (EPAC1) (AID 1645888);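 also: fluorescence loss as bound BODIPY-GDP is released from Rap1B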
Procedure, shortened: (§1)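 Rap1B-BODIPY-GDP 250 nM + GDP 50 uM; cpds 7-pt, final 9.74 nM–152 uM (activator mode) or from 7.32 nM upwards (inhibitor mode); RT; FI 480/540 nm at 5 and 30 min, then ± cAMP, reread.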

[6] = biological target: Rap guanine nucleotide exchange factor 3 (Homo sapiens) (UniProt O95398); test: Counterscreen qHTS for agonist of cAMP-regulated guanine nucleotide exchange factor 3 (EPAC1) (AID 1645889); also: nearly all actives have a fitted effect of over 40% in size; also: potency is read from the fitted curve at half-maximal effect
Procedure, shortened: as §1

Chain of Rap guanine nucleotide exchange factor 4 (Homo sapiens) (Q8WZA2 whole entry, looked up): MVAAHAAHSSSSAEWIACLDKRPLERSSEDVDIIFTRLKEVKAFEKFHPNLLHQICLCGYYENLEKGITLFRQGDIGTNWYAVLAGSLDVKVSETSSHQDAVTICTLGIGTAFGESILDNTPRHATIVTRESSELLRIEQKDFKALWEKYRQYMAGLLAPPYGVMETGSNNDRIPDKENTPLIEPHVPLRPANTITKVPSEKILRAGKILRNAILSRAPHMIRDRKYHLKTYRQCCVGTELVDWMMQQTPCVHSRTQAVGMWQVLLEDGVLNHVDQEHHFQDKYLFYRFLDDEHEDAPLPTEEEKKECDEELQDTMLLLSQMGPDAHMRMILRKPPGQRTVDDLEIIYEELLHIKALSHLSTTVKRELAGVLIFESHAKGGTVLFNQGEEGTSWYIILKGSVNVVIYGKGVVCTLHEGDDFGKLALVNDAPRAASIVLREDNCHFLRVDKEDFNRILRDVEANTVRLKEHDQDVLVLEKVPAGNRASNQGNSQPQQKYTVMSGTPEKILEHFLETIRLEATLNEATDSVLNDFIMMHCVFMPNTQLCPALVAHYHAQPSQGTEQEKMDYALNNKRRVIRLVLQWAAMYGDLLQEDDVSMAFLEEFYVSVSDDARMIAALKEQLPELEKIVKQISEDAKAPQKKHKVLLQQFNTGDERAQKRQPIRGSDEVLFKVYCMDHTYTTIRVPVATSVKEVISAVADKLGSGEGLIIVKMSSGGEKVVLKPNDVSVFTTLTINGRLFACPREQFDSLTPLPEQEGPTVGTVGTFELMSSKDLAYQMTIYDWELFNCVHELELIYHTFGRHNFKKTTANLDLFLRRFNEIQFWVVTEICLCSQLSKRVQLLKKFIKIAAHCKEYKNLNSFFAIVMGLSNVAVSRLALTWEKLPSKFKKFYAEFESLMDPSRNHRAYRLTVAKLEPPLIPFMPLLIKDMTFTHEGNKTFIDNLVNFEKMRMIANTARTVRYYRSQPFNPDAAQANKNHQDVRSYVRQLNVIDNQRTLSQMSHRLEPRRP
Chain of Rap guanine nucleotide exchange factor 3 (Homo sapiens) (O95398 whole entry, looked up): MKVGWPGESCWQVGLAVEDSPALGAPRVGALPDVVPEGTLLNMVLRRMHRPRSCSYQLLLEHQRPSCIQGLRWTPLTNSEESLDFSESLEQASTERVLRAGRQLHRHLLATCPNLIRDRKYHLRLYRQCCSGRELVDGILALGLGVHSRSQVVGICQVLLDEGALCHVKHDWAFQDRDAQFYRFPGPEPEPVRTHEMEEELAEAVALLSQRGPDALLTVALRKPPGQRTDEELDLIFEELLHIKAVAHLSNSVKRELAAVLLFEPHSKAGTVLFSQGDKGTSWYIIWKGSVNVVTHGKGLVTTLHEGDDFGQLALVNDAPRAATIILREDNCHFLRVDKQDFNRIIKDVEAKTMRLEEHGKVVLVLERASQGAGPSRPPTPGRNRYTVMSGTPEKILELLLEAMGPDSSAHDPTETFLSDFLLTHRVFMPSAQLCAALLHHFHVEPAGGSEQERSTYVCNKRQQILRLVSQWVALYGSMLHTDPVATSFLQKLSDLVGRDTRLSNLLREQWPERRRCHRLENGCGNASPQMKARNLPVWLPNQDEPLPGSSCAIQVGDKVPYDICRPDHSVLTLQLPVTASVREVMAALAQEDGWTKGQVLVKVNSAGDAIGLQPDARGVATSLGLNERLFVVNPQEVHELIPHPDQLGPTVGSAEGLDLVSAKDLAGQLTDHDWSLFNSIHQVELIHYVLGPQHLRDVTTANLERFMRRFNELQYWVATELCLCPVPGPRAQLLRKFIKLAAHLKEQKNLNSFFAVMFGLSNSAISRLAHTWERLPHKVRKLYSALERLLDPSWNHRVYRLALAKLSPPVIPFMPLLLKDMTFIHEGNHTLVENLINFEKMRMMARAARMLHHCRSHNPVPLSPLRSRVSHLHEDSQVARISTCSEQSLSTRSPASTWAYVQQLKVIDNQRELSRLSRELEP

Structure (SMILES)	Potency [1]	Potency [2]	Potency [3]	Potency [4]	Potency [5]	Potency [6]	activation [3]	activity change, negative = inhibition [5]	activation [6]
CCN(CC)c1ccc2oc(=O)c(C)nc2c1	inactive	100 µM (active)	100 µM (active)	75.7 µM (active)	inactive	39.8 µM (active)			
COC(=O)c1c(SC)nc2ccccc2c1OCc1cc(C)ccc1C	inactive	inactive	inactive	inactive	inactive	inactive			
Cc1ccc(S(=O)(=O)N2[C@@H](c3ccc(Cl)c(Cl)c3)C(C(=O)O)=C[C@H]2CC2CCCC2)cc1	44.7 µM (active)	inactive		inactive			11.3% [at 17.1 µM, percent relative to cAMP agonist control]	-8.49% [at 30.8 µM]	18.3% [at 30.8 µM]
Cc1ccc(N(Cc2cccs2)C(=O)c2ccccc2[N+](=O)[O-])cc1	inactive	inactive	inactive	inactive	inactive	inactive			
COc1ccc(CCNC(=O)CCc2nc3sc4c(c3c(=O)[nH]2)CCCC4)cc1	84.9 µM (active)	inactive	inactive	4.78 µM (active)	inactive	inactive			
CN(Cc1ccccc1)S(=O)(=O)c1ccc(Cl)c(C(=O)NCc2ccncc2)c1	inactive	inactive	inactive	inactive	inactive	inactive			
O=C(COc1ccc(F)cc1)Nc1nccs1	inactive	inactive	inactive	inactive	inactive	inactive			
Cc1ccc(NC(=O)c2cccc(NC(=O)/C=C/c3ccco3)c2)cc1C	39.8 µM (active)	inactive		inactive			6.06% [at 17.1 µM, percent relative to cAMP agonist control]	-4.44% [at 30.8 µM]	5.53% [at 30.8 µM]
CCCCCCNC(=O)c1cc(-c2ccco2)nc2ccccc12	22.4 µM (active)	inactive		inactive			3.51% [at 17.1 µM, percent relative to cAMP agonist control]	-13.3% [at 30.8 µM]	27.4% [at 30.8 µM]
CC1CC1C(=O)OCC(=O)NNC(=O)COc1ccc(Br)cc1 (configuration not stated)	inactive	inactive		inactive			2.41% [at 17.1 µM, percent relative to cAMP agonist control]	26.9% [at 30.8 µM]	28.1% [at 30.8 µM]
Cc1nnc(N/N=C\c2ccc(-c3ccccc3[N+](=O)[O-])o2)n1N	inactive	inactive		inactive			4.31% [at 17.1 µM, percent relative to cAMP agonist control]	7.63% [at 30.8 µM]	36.2% [at 30.8 µM]
COc1ccc(C2c3c(ncn(CCCO)c3=N)Oc3ccc4ccccc4c32)cc1 (configuration not stated)	inactive	inactive		inactive			3.99% [at 17.1 µM, percent relative to cAMP agonist control]	0.394% [at 30.8 µM]	22.2% [at 30.8 µM]
CCOc1cccc(CC(=O)NCc2ccc3c(c2)CCN3C(C)=O)c1OCC	inactive	inactive	inactive	inactive	inactive	inactive			
Cc1ccc(C)c(NC(=O)CN(C)C(=O)c2cccc(S(=O)(=O)N3CCCC3)c2)c1	inactive	inactive	inactive	inactive	inactive	inactive			
CC1(C(=O)NS(=O)(=O)c2ccc(Cl)s2)CCN1C(=O)C1(c2ccc(Cl)cc2)CCC1 (configuration not stated)	9.53 µM (active)	inactive	inactive	8.49 µM (active)	inactive	inactive			
C/C(=N\NC(=O)C1CC1)c1cccs1	inactive	inactive	inactive	inactive	inactive	inactive			
CC1=NOC(=O)/C1=C\c1ccc(-c2ccc(Cl)cc2Cl)o1	15.8 µM (active)	inactive		inactive			-0.185% [at 17.1 µM, percent relative to cAMP agonist control]	-37.2% [at 30.8 µM]	15.1% [at 30.8 µM]
CN1CCN(S(=O)(=O)c2ccc(Nc3ccc(F)cc3)nc2)CC1	inactive	inactive		inactive			6.27% [at 17.1 µM, percent relative to cAMP agonist control]	-5.53% [at 30.8 µM]	16.5% [at 30.8 µM]
CC1CC(C)CN(C(=O)c2cccc(S(=O)(=O)Nc3cc(C(F)(F)F)ccc3Cl)c2)C1 (configuration not stated)	13.5 µM (active)	inactive	inactive	inactive	inactive	inactive			
CCOC(=O)C1=C(C)N=C2SC=C(C)N2C1c1ccc(OC)cc1 (configuration not stated)	inactive	inactive	inactive	inactive	inactive	inactive			
COc1ccc(/C=C(\NC(=O)c2cccs2)C(=O)Nc2ccc(C)cc2)cc1OC	47.8 µM (active)	inactive	inactive	inactive	inactive	inactive			
Cc1ccc(S(=O)(=O)NCCC(=O)N2CC(C)OC(C)C2)cc1 (configuration not stated)	inactive	inactive	inactive	inactive	inactive	inactive			
